In PubChem BioAssay (Tox21):
“And” between values parts separate entries of the source, which are not always exact repeats. Equal values may be shown once. Records with an inconclusive call do not appear. The source made the active and inactive calls. Unless noted, calls follow the shape of the dose curve; as a rule, active = well fitted curve in the direction sought with a large enough effect in the repeat runs; inconclusive = weak or mixed curves; inactive = no such curve, though single readings can be large; an effect the other way counts as inactive or inconclusive.

Tests used:
[1] = A CellTox Green Cytotoxicity Assay to monitor cytotoxicity in HEK293 cells - 32 hour (AID 1224881); also: nearly all actives have a fitted effect of over 40% in size
Summary of the method: (§1)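 Homogeneous no-lysis format: HEK293 cell suspension mixed with CellTox Green reagent, seeded, incubated 5 h at 37 C/5% CO2, then dosed by pintool with compound in DMSO.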

[2] = A CellTox Green Cytotoxicity Assay to monitor cytotoxicity in HepG2 cells - 0 hour (AID 1224882); also: nearly all actives have a fitted effect of over 35% in size
Summary of the method: (§2)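 Fluorescent DNA-binding dye, 600 HepG2 cells/well, 5 h preincubation then compound in DMSO; same plates read at 0–40 h, 37 C.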

[3] = A CellTox Green Cytotoxicity Assay to monitor cytotoxicity in HepG2 cells - 32 hour (AID 1224883); also: nearly all actives have a fitted effect of over 50% in size
Summary of the method: as §2

[4] = A CellTox Green Cytotoxicity Assay to monitor cytotoxicity in HEK293 cells - 8 hour (AID 1224884); also: nearly all actives have a fitted effect of over 35% in size
Summary of the method: as §1

[5] = qHTS RealTime-Glo MT Cell Viability Assay in HepG2 cells - 16 hour (AID 1224885); also: nearly all actives have a fitted effect of over 50% in size
Summary of the method: (§3)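 qHTS, HepG2, 600 cells/well, RealTime-Glo (NanoLuc + prosubstrate) added with cells; 5 h preincubation; DMSO compound addition; 37 C; luminescence at 0/8/16/24/32/40 h.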

[6] = qHTS RealTime-Glo MT Cell Viability Assay in HEK293 cells - 24 hour (AID 1224886); also: top concentration of the series differs between compounds; nearly all actives have a fitted effect of over 50% in size
Summary of the method: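 Assay medium contained NanoLuc luciferase plus cell-permeant prosubstrate, added with HEK293 cells at 600 cells/well. After 5 h at 37 C/5% CO2 compounds were added; plates stayed at 37 C for 40 h with serial luminescence reads.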

[7] = qHTS RealTime-Glo MT Cell Viability Assay in HEK293 cells - 8 hour (AID 1224887); also: top concentration of the series differs between compounds; nearly all actives have a fitted effect of over 50% in size
Summary of the method: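 Measured as luminescence from the same continuously cultured HEK293 wells at successive time points (0, 8, 16, 24, 32, 40 h) after compound addition. Reagent present from seeding; dosing at 5 h; incubation 37 C.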

[8] = qHTS RealTime-Glo MT Cell Viability Assay in HepG2 cells - 0 hour (AID 1224889); also: nearly all actives have a fitted effect of over 50% in size
Summary of the method: as §3

[9] = A CellTox Green Cytotoxicity Assay to monitor cytotoxicity in HepG2 cells - 8 hour (AID 1224890); also: nearly all actives have a fitted effect of over 45% in size
Summary of the method: as §2

[10] = qHTS assay to identify small molecule antagonists of the estrogen receptor alpha (ER-alpha) signaling pathway using the BG1 cell line in the presence of 0.1 nM 17-beta-estradiol - cell viability counter screen (AID 1259241); also: nearly all actives have a fitted effect of over 40% in size; also: potency is read from the fitted curve at half-maximal effect
Summary of the method: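 VM7Luc4E2 cells (endogenous ER-alpha, 4×ERE-luciferase), hormone-starved 5 days in charcoal-stripped FBS, were treated with compounds plus 0.1 nM 17beta-estradiol for 22 hr at 37C; viability read in same wells as CellTiter-Fluor live-cell protease fluorescence.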

[11] = qHTS assay to identify small molecule antagonists of the androgen receptor (AR) signaling pathway using the MDA cell line in the presence of 0.5 nM R1881 - cell viability counter screen (AID 1259242); also: nearly all actives have a fitted effect of over 45% in size
Summary of the method: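 Human breast carcinoma MDA-kb2 cells, cultured without CO2, receive compounds alongside 0.5 nM (final) R1881 agonist. After 16 hr at 37C, viability is taken as live-cell protease signal.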

[12] = target: Estrogen receptor (Homo sapiens) (UniProt P03372); experiment: qHTS assay to identify small molecule antagonists of the estrogen receptor alpha (ER-alpha) signaling pathway using the BG1 cell line in the presence of 0.1 nM 17-beta-estradiol (AID 1259244); also: nearly all actives have a fitted effect of over 50% in size; also: potency is read from the fitted curve at half-maximal effect
Summary of the method: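 Seeding of stripped-serum-adapted VM7Luc4E2 cells, 24 h attachment, compound transfer, then 0.1 nM final 17beta-estradiol; after 22 h incubation, ONE-Glo reagent and luminescence reading.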

[13] = qHTS assay to identify small molecule HDAC inhibitors (AID 1259364); also: potency is read from the fitted curve at half-maximal effect;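 also: wild-type HCT-116 cells with endogenous class I/II HDAC activity; nearly all actives have a fitted effect of over 45% in size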
Summary of the method: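 After a 2 hr compound incubation (37C, 5% CO2), HCT-116 cells seeded at 1,500/well the day before received HDAC-Glo reagent; signal read as luminescence after 30 min at room temperature.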

[14] = qHTS assay to identify small molecule HDAC inhibitors - cell viability counter screen (AID 1259365)
Summary of the method: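 Wild-type HCT-116 cells were seeded at 1,500 per well, incubated overnight at 37 C, then exposed to compounds in DMSO for 2hr. Viability was read by CellTiter-Glo luminescence after 30min at room temperature.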

[15] = qHTS assay to identify small molecule agonists of the sonic hedgehog signaling (Shh) pathway - cell viability counter screen (AID 1259366); also: nearly all actives have a fitted effect of over 50% in size
Summary of the method: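 NIH/3T3-derived 3T3 Gli1-Luc cells (stable Gli1-responsive firefly luciferase reporter) were seeded, rested 4 hr at 37 C/5% CO2, then exposed to compounds in DMSO for 24 hr; viability was read by CellTiter-Fluor fluorescence in the same wells.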

[16] = qHTS assay to identify small molecule antagonists of the sonic hedgehog signaling (Shh) pathway - cell viability counter screen (AID 1259367); also: nearly all actives have a fitted effect of over 55% in size
Summary of the method: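 Conditioned medium drove Shh signaling in 3T3 Gli1-Luc cells exposed to compounds at 37C and 5% CO2. Viability was determined from CellTiter-Fluor fluorescence, with reagent incubated 1 hr after 23 hr of treatment.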

[17] = A CellTox Green Cytotoxicity Assay to monitor cytotoxicity in HEK293 cells - 16 hour (AID 1224888); also: nearly all actives have a fitted effect of over 35% in size
Summary of the method: as §1

[18] = target: Androgen receptor (Homo sapiens) (UniProt P10275); experiment: qHTS assay to identify small molecule antagonists of the androgen receptor (AR) signaling pathway using the MDA cell line in the presence of 0.5 nM R1881 (AID 1259243); also: nearly all actives have a fitted effect of over 50% in size; also: potency is read from the fitted curve at half-maximal effect
Summary of the method: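 Cells: MDA-kb2 (MMTV-luc). Stimulus: 0.5 nM R1881. Time: 16 hr, 37C, no CO2. Detection: ONE-Glo luminescence after 30 min at RT.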

[19] = qHTS assay to identify small molecule phospholipidosis (PLD) inducers (AID 1259344; active = well fitted curve in the direction sought with a large enough effect; an effect the other way counts as inactive or inconclusive)
Summary of the method: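 After 4 h attachment on collagen I, HepG2 cells were dosed with compound alongside LipidTOX Red, kept 24 h at 37 C, fixed, and imaged for lamellar phospholipid pits.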

[20] = qHTS assay to identify small molecule agonists of the sonic hedgehog signaling (Shh) pathway (AID 1259368; calls by dose curve; also: series mostly up to about 92 µM; nearly all actives have a fitted effect of over 15% in size)
Summary of the method: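 Stable NIH/3T3 Gli1-Luc reporter clone; 24 hr cpd exposure after a 4 hr settling period; luminescence endpoint.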

Measured: Potency

Estrogen receptor (Homo sapiens), sequence (P03372 whole entry, looked up): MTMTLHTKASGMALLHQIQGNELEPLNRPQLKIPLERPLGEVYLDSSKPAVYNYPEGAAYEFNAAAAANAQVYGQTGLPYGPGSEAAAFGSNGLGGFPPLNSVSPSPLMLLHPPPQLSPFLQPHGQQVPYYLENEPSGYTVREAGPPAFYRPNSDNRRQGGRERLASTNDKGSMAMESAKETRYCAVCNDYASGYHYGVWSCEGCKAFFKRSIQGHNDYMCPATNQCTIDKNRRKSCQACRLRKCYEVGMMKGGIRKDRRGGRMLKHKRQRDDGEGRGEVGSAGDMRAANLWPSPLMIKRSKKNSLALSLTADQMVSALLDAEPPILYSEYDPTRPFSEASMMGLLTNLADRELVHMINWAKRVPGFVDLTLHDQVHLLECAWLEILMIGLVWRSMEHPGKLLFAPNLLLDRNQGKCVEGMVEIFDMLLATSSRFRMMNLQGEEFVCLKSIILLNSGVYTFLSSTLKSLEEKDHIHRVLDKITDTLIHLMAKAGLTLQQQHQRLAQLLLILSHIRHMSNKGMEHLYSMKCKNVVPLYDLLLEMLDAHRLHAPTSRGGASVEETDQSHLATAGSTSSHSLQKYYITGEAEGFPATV
Androgen receptor (Homo sapiens), sequence (P10275 whole entry, looked up): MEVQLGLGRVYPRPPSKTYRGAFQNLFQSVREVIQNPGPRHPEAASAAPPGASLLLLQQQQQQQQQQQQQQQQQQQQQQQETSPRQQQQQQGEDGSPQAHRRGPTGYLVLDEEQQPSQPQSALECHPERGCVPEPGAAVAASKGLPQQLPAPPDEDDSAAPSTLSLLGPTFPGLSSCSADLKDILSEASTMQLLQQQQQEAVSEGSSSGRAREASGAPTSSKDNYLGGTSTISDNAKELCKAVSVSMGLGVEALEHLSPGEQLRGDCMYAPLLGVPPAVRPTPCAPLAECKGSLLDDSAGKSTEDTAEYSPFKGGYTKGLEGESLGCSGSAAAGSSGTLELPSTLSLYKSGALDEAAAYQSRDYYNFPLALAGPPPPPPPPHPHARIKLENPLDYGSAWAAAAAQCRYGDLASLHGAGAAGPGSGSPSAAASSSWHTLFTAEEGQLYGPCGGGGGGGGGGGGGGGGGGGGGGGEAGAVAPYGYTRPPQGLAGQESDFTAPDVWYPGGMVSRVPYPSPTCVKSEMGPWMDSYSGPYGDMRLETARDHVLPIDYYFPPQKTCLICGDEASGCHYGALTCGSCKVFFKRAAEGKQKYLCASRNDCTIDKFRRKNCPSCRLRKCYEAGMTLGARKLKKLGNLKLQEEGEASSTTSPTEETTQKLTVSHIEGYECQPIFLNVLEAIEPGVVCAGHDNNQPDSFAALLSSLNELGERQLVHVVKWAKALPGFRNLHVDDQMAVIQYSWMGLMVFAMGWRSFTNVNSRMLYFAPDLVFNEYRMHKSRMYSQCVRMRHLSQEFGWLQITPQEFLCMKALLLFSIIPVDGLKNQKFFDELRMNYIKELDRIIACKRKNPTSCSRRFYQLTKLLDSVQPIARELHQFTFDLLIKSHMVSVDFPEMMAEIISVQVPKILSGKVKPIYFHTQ

c1ccc2c(c1)ccc1cc3c(ccc4ccccc43)cc12
active: [13] 12.1 µM and 15.2 µM
not listed: [17] | [18] | [19] | [20]
inactive: all other assays above

CC(=O)Oc1ccc(C(c2ccc(OC(C)=O)cc2)c2ccccn2)cc1
active: [10] 750 nM | [18] 171 nM and 1.19 µM | [12] 54.2 nM and 944 nM
not listed: [20]
inactive: all other assays above

CC(C)=CCO
not listed: [18] | [19]
inactive: all other assays above

C/C=C/C(=O)N(CC)c1ccccc1C
not listed: [18]
inactive: all other assays above

Cc1ccc(C)c(O)c1
not listed: [12] | [18] | [19]
inactive: all other assays above

CC[C@]12CCCN3CCc4c(n(c5ccccc45)[C@@](O)(C(=O)OC)C1)[C@@H]32
not listed: [12]
inactive: all other assays above

CC(C)[N+](C)(CCOC(=O)C1c2ccccc2Oc2ccccc21)C(C)C
not listed: [17] | [18]
inactive: all other assays above
